# Experimental data from PubChem BioAssay (EPA / NIEHS).
# Records with an inconclusive call do not appear. The source made the active and inactive calls. The calls were made as follows: active = hit-call score of the fitted dose curve at least 0.9, where 1 is the maximum; inconclusive = response in the unintended direction; inactive = score below 0.9.
# What was measured:
# [1] = target: rat Thyrotropin Releasing Hormone Receptor (TRH), Trhr (gene 25570) (UniProt Q01717); experiment: NVS_GPCR_rTRH: NovaScreen (NVS) G Protein-Coupled Receptor Assay for rat Thyrotropin Releasing Hormone Receptor (TRH) (AID 2283329);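 also: hit means lower bound tracer signal versus DMSO baseline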
# Sequence of rat Thyrotropin Releasing Hormone Receptor (TRH), Trhr (gene 25570) (Q01717 whole entry, looked up): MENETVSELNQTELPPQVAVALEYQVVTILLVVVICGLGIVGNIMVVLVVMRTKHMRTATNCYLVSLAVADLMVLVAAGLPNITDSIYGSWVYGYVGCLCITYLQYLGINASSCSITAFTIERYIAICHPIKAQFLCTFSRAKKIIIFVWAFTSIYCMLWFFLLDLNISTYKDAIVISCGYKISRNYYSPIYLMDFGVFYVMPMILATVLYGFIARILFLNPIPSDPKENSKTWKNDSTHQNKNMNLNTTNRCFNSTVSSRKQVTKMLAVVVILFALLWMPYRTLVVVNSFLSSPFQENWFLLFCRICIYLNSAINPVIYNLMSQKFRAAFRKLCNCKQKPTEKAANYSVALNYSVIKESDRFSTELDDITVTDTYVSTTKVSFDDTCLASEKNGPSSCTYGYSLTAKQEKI
# Method in brief: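 Rat forebrain membrane prep, radioligand displacement, filter scintillation readout at 4 h. Single conc 25 uM, duplicate; actives retested as concentration series. DMSO = negative control/baseline.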
# [2] = target: rat Adrenergic Receptor, Alpha 2 (Adra2), Non-selective Binding, Adra2a (gene 25083) (UniProt P22909); experiment: NVS_GPCR_rAdra2_NonSelective: NovaScreen (NVS) G Protein-Coupled Receptor Assay for rat Adrenergic Receptor, Alpha 2 (Adra2), Non-selective Binding (AID 2283299)
# Sequence of rat Adrenergic Receptor, Alpha 2 (Adra2), Non-selective Binding, Adra2a (gene 25083) (P22909 whole entry, looked up): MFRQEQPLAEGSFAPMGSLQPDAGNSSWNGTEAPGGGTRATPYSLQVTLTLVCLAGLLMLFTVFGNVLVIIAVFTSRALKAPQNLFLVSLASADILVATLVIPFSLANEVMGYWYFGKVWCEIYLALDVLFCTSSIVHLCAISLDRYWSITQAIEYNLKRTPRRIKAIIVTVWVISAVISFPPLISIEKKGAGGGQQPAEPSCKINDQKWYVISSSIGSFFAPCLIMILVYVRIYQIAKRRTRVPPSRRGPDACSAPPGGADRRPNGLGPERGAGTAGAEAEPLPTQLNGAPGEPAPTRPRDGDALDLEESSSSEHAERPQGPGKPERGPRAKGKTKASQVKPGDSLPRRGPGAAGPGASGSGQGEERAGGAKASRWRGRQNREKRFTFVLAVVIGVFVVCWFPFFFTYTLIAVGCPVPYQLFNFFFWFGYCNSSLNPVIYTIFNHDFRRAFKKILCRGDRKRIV
# Method in brief: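 Rat cortical membranes, radioligand competitive displacement read by filter-based scintillation counting 1.25 hours after dosing. Primary screen in duplicate at 25 uM; actives followed up in concentration series.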
# [3] = target: Sodium channel protein type 1 subunit alpha (Rattus norvegicus) (UniProt P04774); experiment: NVS_IC_rNaCh_site2: NovaScreen (NVS) Ion Channel Assay for rat Sodium Channel, Site 2 (NaCh) (AID 2283322);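 also: hit means loss of radioligand binding signal relative to DMSO so AC50 marks displacement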
# Method in brief: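 Membranes: rat forebrain. Format: competitive radioligand displacement, filter separation, scintillation readout, 1 h exposure. Primary screen in duplicate at 25 uM; actives retested in concentration series.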
# [4] = NVS_IC_rCaBTZCHL: NovaScreen (NVS) Ion Channel Assay for Calcium Channel, Type L, Benzothiazepine Site (CaBTZCHL) (AID 2283337)
# Method in brief: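 Radioligand displacement at the benzothiazepine site using rat cortical membranes; bound label measured by filtration and scintillation counting 1.5 h after dosing. Single-point 25 uM in duplicate, then concentration series; DMSO baseline.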
# [5] = target: human Peripheral-type Benzodiazepine Receptor (PBR), TSPO (gene 706) (UniProt P30536); experiment: NVS_MP_hPBR: NovaScreen (NVS) Membrane Protein Assay for human Peripheral-type Benzodiazepine Receptor (PBR) (AID 2283331);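 also: hits reduce radioligand binding relative to DMSO baseline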
# Sequence of human Peripheral-type Benzodiazepine Receptor (PBR), TSPO (gene 706) (P30536 whole entry, looked up): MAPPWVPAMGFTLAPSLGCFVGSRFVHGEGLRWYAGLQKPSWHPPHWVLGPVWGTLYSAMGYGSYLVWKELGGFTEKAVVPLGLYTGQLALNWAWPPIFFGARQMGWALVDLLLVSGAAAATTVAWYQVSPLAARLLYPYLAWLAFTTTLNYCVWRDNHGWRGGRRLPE
# Method in brief: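 Human colonic cell membranes were incubated with test chemical for 1 hour; radioligand binding was measured by filter-based scintillation counting. Primary screen ran in duplicate at 25 uM, with actives followed in concentration series; loss of signal versus DMSO baseline.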
# [6] = target: rat Peripheral-type Benzodiazepine Receptor (PBR), Tspo (gene 24230) (UniProt P16257); experiment: NVS_MP_rPBR: NovaScreen (NVS) Membrane Protein Assay for rat Peripheral-type Benzodiazepine Receptor (PBR) (AID 2283335)
# Sequence of rat Peripheral-type Benzodiazepine Receptor (PBR), Tspo (gene 24230) (P16257 whole entry, looked up): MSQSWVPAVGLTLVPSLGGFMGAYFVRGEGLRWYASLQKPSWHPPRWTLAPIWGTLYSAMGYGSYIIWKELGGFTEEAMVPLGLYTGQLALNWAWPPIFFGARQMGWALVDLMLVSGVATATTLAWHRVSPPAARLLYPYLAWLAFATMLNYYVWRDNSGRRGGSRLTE
# Method in brief: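 Rat kidney membranes; radioligand binding with displacement, filter-based scintillation counting, 1 h incubation. Primary screen in duplicate at 25 uM, actives followed in concentration series; loss of binding vs DMSO.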
# [7] = target: bovine Estrogen Receptor (ER), ESR1 (gene 407238) (UniProt P49884); experiment: NVS_NR_bER: NovaScreen (NVS) Nuclear Receptor Binding Assay for bovine Estrogen Receptor (ER) (AID 2283345);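 also: actives lower the bound radioligand count which means they displace the ER ligand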
# Sequence of bovine Estrogen Receptor (ER), ESR1 (gene 407238) (P49884 whole entry, looked up): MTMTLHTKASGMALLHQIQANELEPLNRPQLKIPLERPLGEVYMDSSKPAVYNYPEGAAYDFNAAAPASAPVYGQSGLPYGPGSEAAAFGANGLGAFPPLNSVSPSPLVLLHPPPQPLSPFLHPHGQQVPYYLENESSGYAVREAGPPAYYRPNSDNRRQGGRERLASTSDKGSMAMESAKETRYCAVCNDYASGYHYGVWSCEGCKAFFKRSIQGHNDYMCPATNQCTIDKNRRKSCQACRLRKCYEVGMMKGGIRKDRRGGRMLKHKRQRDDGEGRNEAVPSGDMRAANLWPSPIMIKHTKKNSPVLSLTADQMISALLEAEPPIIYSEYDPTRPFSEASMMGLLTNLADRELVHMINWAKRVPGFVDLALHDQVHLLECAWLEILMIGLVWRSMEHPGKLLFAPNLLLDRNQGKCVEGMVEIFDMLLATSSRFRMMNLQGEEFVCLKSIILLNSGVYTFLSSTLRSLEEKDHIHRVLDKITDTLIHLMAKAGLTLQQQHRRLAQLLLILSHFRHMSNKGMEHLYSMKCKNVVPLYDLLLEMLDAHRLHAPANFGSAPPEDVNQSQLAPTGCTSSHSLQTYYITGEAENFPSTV
# Method in brief: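 Scintillation counting of displaced radioligand gave the readout; bovine uterine membrane extract supplied the receptor. Measured 18 h post-dose, normalized to DMSO baseline. Single 25 uM duplicate screen preceded concentration-response follow-up.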
structure (smiles),measurement,setting,value
CC1(C)[C@@H]2CC[C@@]1(C)[C@H](O)C2,outcome,[1],inactive
CCn1c2ccccc2c2cc(N)ccc21,AC50,[2],25 µM (active)
C=C(C)C(=O)O,outcome,[1],inactive
CCCC/C=C\CCCCCCCCCC=O,outcome,[1],inactive
O=P(c1ccccc1)(c1ccccc1)c1ccccc1,AC50,[3],8.17 µM (active)
same,outcome,[4],inactive
CN(CCOc1ccc(CC2SC(=O)NC2=O)cc1)c1ccccn1 (stereo not drawn),AC50,[5],5.39 µM (active)
same,AC50,[6],12.9 µM (active)
same,outcome,[7],inactive
C=CCOc1nc(OCC=C)nc(OCC=C)n1,outcome,[1],inactive
same,AC50,[5],14.3 µM (active)
same,AC50,[6],6.87 µM (active)
CCCCCCCCCCCCCCCCCC(=O)OCC(CC)CCCC (stereo not drawn),outcome,[6],inactive
